13 molecules from PubChem BioAssay (NCATS) can be followed below.

Assay [1] is described as follows: Quantitative High-Throughput drug screen in 47 multiple myeloma cell lines against the NCATS MIPE library collection: LP1_DSMZ cell viability assay (AID 1918982). Note: nearly all actives have a fitted effect of over 35% in size. The method, boiled down: (§1)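 Viability after 48 h drug exposure was measured as ATP-dependent luminescence. Cells, 500 per well, sat at 37 °C under 5% CO2; DMSO wells set 100%, media-only wells 0%.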
A short description of assay [2]: Quantitative High-Throughput drug screen in 47 multiple myeloma cell lines against the NCATS MIPE library collection: L363_DSMZ cell viability assay (AID 1918984). Note: nearly all actives have a fitted effect of over 40% in size. As to conditions: L363 myeloma viability, CellTiter-Glo ATP luminescence, 48 h; viability (% of control): at 45.8 µM (top of the series). A digest of the protocol: as §1
On the technique in general: ATP-based viability assays read luminescence as a measure of living cells.

The nature of assay [3]: Quantitative High-Throughput drug screen in 47 multiple myeloma cell lines against the NCATS MIPE library collection: OCIMY5_PLB cell viability assay (AID 1918988). Note: nearly all actives have a fitted effect of over 65% in size. The method, boiled down: as §1
Assay [4] in a line: Quantitative High-Throughput drug screen in 47 multiple myeloma cell lines against the NCATS MIPE library collection: XG6_PLB cell viability assay (AID 1919865). Note: nearly all actives have a fitted effect of over 40% in size. A digest of the protocol: as §1
Assay [5] is described as follows: Quantitative High-Throughput drug screen in 47 multiple myeloma cell lines against the NCATS MIPE library collection: PE2_PLB cell viability assay (AID 1919869). Note: nearly all actives have a fitted effect of over 35% in size. The method, boiled down: as §1
Assay [6] is described as follows: Quantitative High-Throughput drug screen in 47 multiple myeloma cell lines against the NCATS MIPE library collection: PCM6_Riken cell viability assay (AID 1919870). Note: nearly all actives have a fitted effect of over 30% in size. A digest of the protocol:
as §1

The nature of assay [7]: Quantitative High-Throughput drug screen in 47 multiple myeloma cell lines against the NCATS MIPE library collection: KMS11_JCRBsus cell viability assay (AID 1919873). Note: nearly all actives have a fitted effect of over 50% in size. A digest of the protocol:
as §1

A short description of assay [8]: Quantitative High-Throughput drug screen in 47 multiple myeloma cell lines against the NCATS MIPE library collection: KMS28BM_JCRB cell viability assay (AID 1919874). Note: nearly all actives have a fitted effect of over 35% in size. A digest of the protocol:
as §1

Assay [9] can be described thus: Quantitative High-Throughput drug screen in 47 multiple myeloma cell lines against the NCATS MIPE library collection: RPMI8226_ATCC cell viability assay (AID 1919871). Note: nearly all actives have a fitted effect of over 30% in size. A digest of the protocol: as §1
Assay [10] can be described thus: Quantitative High-Throughput drug screen in 47 multiple myeloma cell lines against the NCATS MIPE library collection: OPM2_DSMZ cell viability assay (AID 1919872). Note: nearly all actives have a fitted effect of over 30% in size. The method, boiled down:
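CellTiter-Glo ATP luminescence gave viability after 48 h compound treatment at 37C of 500 multiple myeloma cells per well. Normalisation used DMSO-only wells as 100% and media-only wells as 0% viability; primary qHTS of approved and investigational drugs.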

Assay [11] can be described thus: Quantitative High-Throughput drug screen in 47 multiple myeloma cell lines against the NCATS MIPE library collection: KMS34_JCRB cell viability assay (AID 1918985). Note: nearly all actives have a fitted effect of over 40% in size. The method, boiled down: as §1
Assay [12] is described as follows: Quantitative High-Throughput drug screen in 47 multiple myeloma cell lines against the NCATS MIPE library collection: OPM1_PLB cell viability assay (AID 1918989). Note: nearly all actives have a fitted effect of over 40% in size. The method, boiled down:
as §1

A short description of assay [13]: Quantitative High-Throughput drug screen in 47 multiple myeloma cell lines against the NCATS MIPE library collection: U266_ATCC cell viability assay (AID 1919864). Note: nearly all actives have a fitted effect of over 35% in size. The method, boiled down: as §1
Assay [14] can be described thus: Quantitative High-Throughput drug screen in 47 multiple myeloma cell lines against the NCATS MIPE library collection: XG1_PLB cell viability assay (AID 1919866). Note: nearly all actives have a fitted effect of over 35% in size. The method, boiled down: as §1
Assay [15] is described as follows: Quantitative High-Throughput drug screen in 47 multiple myeloma cell lines against the NCATS MIPE library collection: SKMM1_PLB cell viability assay (AID 1919863). Note: nearly all actives have a fitted effect of over 35% in size. As to conditions: SKMM1 myeloma viability, CellTiter-Glo ATP, 48 h; viability: hits give low values. A digest of the protocol: as §1
Assay [16] in a line: Quantitative High-Throughput drug screen in 47 multiple myeloma cell lines against the NCATS MIPE library collection: VP6_DJ cell viability assay (AID 1919867). Note: nearly all actives have a fitted effect of over 40% in size. The method, boiled down:
as §1

Assay [17] can be described thus: Quantitative High-Throughput drug screen in 47 multiple myeloma cell lines against the NCATS MIPE library collection: OCIMY7_PLB cell viability assay (AID 1918987). Note: nearly all actives have a fitted effect of over 65% in size. The following applies: OCI-MY7 myeloma viability, CellTiter-Glo ATP, 48 h; viability (% of DMSO): at 45.8 µM (top of the series). The method, boiled down: as §1
The nature of assay [18]: Quantitative High-Throughput drug screen in 47 multiple myeloma cell lines against the NCATS MIPE library collection: UTMC2_PLB cell viability assay (AID 1919868). Note: nearly all actives have a fitted effect of over 55% in size. The following applies: CellTiter-Glo ATP luminescence, 48 h; viability (% of DMSO control): at 45.8 µM (top of the series). The method, boiled down:
as §1

Assay [19] can be described thus: Quantitative High-Throughput drug screen in 47 multiple myeloma cell lines against the NCATS MIPE library collection: KMS28PE_JCRB cell viability assay (AID 1918983). Note: nearly all actives have a fitted effect of over 35% in size. The method, boiled down: as §1

Results filed as inconclusive are left out. A number with no mark means an inactive call. Calls of active or inactive are those of the source. Calls come from the whole dose curve; as a rule, active = well fitted cell-killing curve with a large enough effect; inconclusive = small, poorly fitted or top-dose-only effect, or effect the other way; inactive = no such curve, though single readings can be large or run the other way.
Potency is the fitted concentration of half-maximal effect.

As to `CCCCCCOC(=O)N=C(N)c1ccc(NCc2nc3cc(C(=O)N(CCC(=O)OCC)c4ccccn4)ccc3n2C)cc1`, the Potency in [1] was 14.8 µM (active); in assay [2], 13.2 µM (active); in assay [3] it was 20.9 µM (active); in [4], 11.8 µM (active); in assay [5] it was 13.2 µM (active); in assay [6], 20.9 µM (active). Further, the results for the Potency in assay [7] and in assay [8] were 18.7 µM (active) and 23.5 µM (active), respectively.
As for `CO[C@H]1/C=C\O[C@@]2(C)Oc3c(C)c(O)c4c(O)c(c5c(nc6cc(C)ccn65)c4c3C2=O)NC(=O)C(C)=CC=C[C@H](C)[C@H](O)[C@@H](C)[C@@H](O)[C@@H](C)[C@H](OC(C)=O)[C@H]1C`, the Potency entry in [1], in [4], in assay [10], in assay [7] and in assay [8] was “inactive” throughout. In addition, the Potency in [2] is 20.9 µM (active); in assay [3], 16.6 µM (active); in assay [9] it was 20.9 µM (active).
On to `N#CC(=C1Nc2ccccc2S1)c1ccnc(OCc2ccc(CN3CCOCC3)cc2)n1`, for which the Potency is 20.9 µM (active) in [1]; 0.0372 µM (active) in [2]; 18.7 µM (active) in assay [11]; 8.33 µM (active) in [3]; 16.6 µM (active) in [12]; 5.26 µM (active) in assay [13]. The Potency in assay [4] is 1.18 µM (active); in [14], 1.18 µM (active); in assay [5], 5.26 µM (active); in assay [9], 20.9 µM (active); in assay [7], 1.05 µM (active).
As to `CCCCn1c(=O)n(Cc2ccccc2F)c(=O)c2[nH]c(Cc3ccc(NC(C)=O)cc3)nc21`, the Potency entry in assay [1], in assay [2], in assay [12], in assay [4], in assay [5] and in assay [9] was “inactive” in each case. The Potency result in assay [10] and in [8] was “inactive” in each case. The Potency was 5.9 µM (active) in [11], 11.8 µM (active) in assay [3] and 18.7 µM (active) in [13].
As usually defined, the viability is a read-out of living cells in per cent, often relative to untreated cells. On to `CC(C)C[C@@H](N)[C@H](O)C(=O)N[C@H](C(=O)N[C@H](C(=O)N[C@@H](CC(=O)O)C(=O)O)C(C)C)C(C)C`, for which the Potency entry in assay [1], in assay [2], in assay [3], in assay [9], in assay [10] and in assay [7] was “inactive” throughout. In addition, the Potency is 4.69 µM (active) in assay [12]; 7.43 µM (active) in assay [4]; 2.64 µM (active) in assay [14]; 5.26 µM (active) in [16]; 18.7 µM (active) in assay [5]. The viability in assay [15] was 122%.
Regarding `Fc1ccc(C(c2ccc(F)cc2)N2CCN(CC=Cc3ccccc3)CC2)cc1`, the Potency in assay [1] was 16.6 µM (active); in assay [17] it was 13.2 µM (active); in assay [3], 14.8 µM (active); in assay [4], 7.43 µM (active); in assay [14], 9.35 µM (active); in assay [16], 8.33 µM (active). In addition, the Potency is 5.26 µM (active) in [5], 5.9 µM (active) in assay [6] and 16.6 µM (active) in assay [9]. Besides, the Potency entry in assay [2], in [11], in [12], in assay [13], in assay [18] and in assay [10] was “inactive” each time. For the same molecule, in [15], the viability is 107%.
In the case of `O=c1[nH]nc(OCCCc2ccc(Cl)cc2)c(NCc2cccnc2)c1Br`, the Potency in [1] is 14.8 µM (active); in assay [2] it was 3.72 µM (active); in assay [17], 7.43 µM (active); in [3], 18.7 µM (active); in assay [12] it was 4.69 µM (active); in [15], 18.7 µM (active). In addition, the Potency is 7.43 µM (active) in assay [13]; 2.96 µM (active) in assay [4]; 9.35 µM (active) in assay [14]; 9.35 µM (active) in assay [16]; 9.35 µM (active) in assay [5]; 4.69 µM (active) in [6]. Further, the Potency in assay [9] was 20.9 µM (active); in [10], 23.5 µM (active); in assay [7] it was 5.26 µM (active); in assay [8], 20.9 µM (active).
`C[C@@]1(c2cc(-c3cncnc3)c(F)cc2F)CCSC(N)=N1`: the Potency entry in assay [1], in [11], in assay [13] and in [18] was “inactive” in each case. The Potency is 1.48 µM (active) in assay [2], 2.96 µM (active) in [6] and 13.2 µM (active) in assay [8].
For `Cc1csc(-c2nnc(Nc3ccc(Oc4ncccc4-c4ccnc(N)n4)cc3)c3ccccc23)c1`, the Potency in [1] is 20.9 µM (active); in assay [2], 20.9 µM (active); in [12], 18.7 µM (active); in [13] it was 23.5 µM (active); in [14], 0.469 µM (active); in assay [6] it was 20.9 µM (active).
As to `CC[C@H](C)C(=O)O[C@H]1C[C@H](O)C=C2C=C[C@H](C)[C@H](CC[C@@H](O)C[C@@H](O)CC(=O)O)[C@H]21`, the Potency result in assay [1], in assay [2], in [11], in assay [17], in [3] and in assay [12] was “inactive” throughout. Also, the Potency result in [13], in assay [4], in assay [14], in assay [18], in assay [5] and in [6] was “inactive” throughout. Besides, the Potency entry in [9] and in [10] was “inactive” each time. Also, the viability in [15] was 102%.
Take `N[C@@H](CC(=O)N1CCn2c(nnc2C(F)(F)F)C1)Cc1cc(F)c(F)cc1F`: the Potency entry in [1], in assay [4], in assay [16], in assay [6], in assay [10] and in assay [7] was “inactive” throughout. Moreover, the Potency was 9.35 µM (active) in assay [19], 3.72 µM (active) in [5] and 4.69 µM (active) in assay [8].
In the case of `O=S(=O)(NCCNCC=Cc1ccc(Br)cc1)c1cccc2cnccc12`, the Potency is 7.43 µM (active) in [1]; 2.96 µM (active) in assay [2]; 23.5 µM (active) in assay [17]; 14.8 µM (active) in [3]; 8.33 µM (active) in [12]; 18.7 µM (active) in assay [15]. For the same molecule, the Potency in assay [13] is 20.9 µM (active); in [4], 2.64 µM (active); in assay [16], 5.26 µM (active); in assay [18], 7.43 µM (active); in assay [5], 16.6 µM (active); in assay [6], 16.6 µM (active). Also, the results for the Potency in [9], in assay [7] and in [8] were 20.9 µM (active), 16.6 µM (active) and 16.6 µM (active), respectively.
Consider `Cc1ccc(NC(=O)Nc2cc(C(F)(F)F)ccc2F)cc1Nc1ccc2c(c1)NC(=O)C2=Cc1ccc[nH]1`, for which the Potency in [1] was 26.4 µM (active); in assay [2] it was 7.43 µM (active); in assay [17], 2.96 µM (active); in [3] it was 23.5 µM (active); in assay [12], 4.69 µM (active); in assay [4] it was 5.26 µM (active). Moreover, the Potency in assay [14] was 6.62 µM (active); in assay [16], 5.26 µM (active); in assay [18] it was 8.33 µM (active); in [5], 4.18 µM (active); in [6], 3.32 µM (active).
